From PubChem BioAssay (NCI)
The panel holds about 83,000 compounds, 20% with a hit somewhere; the sample as a whole holds those more often.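 Each cell line was grown in a 96-well plate and treated with one concentration of compound for 48 hours. Values below 10 were considered active.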 Unmarked numbers belong to inactive results. Active and inactive are the calls of the source.

The compounds below were run on MDA-MB-468 breast (assay: NCI-60 one-dose screen, 48 h (100 = growth as untreated, 0 = no growth, -100 = all killed)). Conditions: 10 µM unless noted.

| Structure (SMILES) | growth |
| --- | --- |
| O=C1/C=C/[C@@H](O)[C@@H]2C[C@@H](O)C[C@H]2/C=C/CCC[C@H]([C@@H](O)CO)O1 | -5.34% (active) |
| Cc1cc(C)c(-c2c(O)c(Br)c(-c3c(C)cc(C)c(Br)c3C)c(O)c2Br)c(C)c1Br | 48.9% |
| C=C1C(=O)O[C@H]2[C@H]1CC/C(CNC(=O)c1cc3ccccc3[nH]1)=C\CC[C@@]1(C)O[C@@H]21 | -61.7% (active) |
| COc1cc2nc(Cl)nc(Nc3cccc(C(=O)/C=C/c4ccccc4)c3)c2cc1OC | 68.9% |
| COc1ccc(/C(C)=C(\c2ccc(Cl)cc2)c2ccc(OCCN3CCCC3)cc2)cc1F | 37.5% |
| CS(=O)(=O)c1nnc(-c2ccccc2)s1 | -8.46% (active) |
| CCCCCC#CC(=O)O | 108% |
| CNC(=O)c1c(NC(=O)c2ccc(C(C)C)cc2)sc2c1CCC(=O)C2 | -28.4% (active) |
| C#C[C@]1(O)CC[C@H]2[C@@H]3CC=C4c5sc(Nc6cccc(Cl)n6)nc5CC[C@]4(C)[C@H]3CC[C@@]21C | 23.3% |
| CC(=O)OC(C(=O)O)c1ccccc1 (stereo unspecified) | 104% |
| COc1ccc2c(c1)N(CCO)C1=C(C(=O)OC1)C2c1cc(OC)c(OC)c(OC)c1 (stereo unspecified) | 3.62% (active) |
| Nc1nc(N)c2c(n1)NC(c1ccc(Cl)cc1)CC(c1cccc(Nc3ccncc3)c1)=N2 (stereo unspecified) | 57.4% |
| CNC(=O)c1cc(Oc2cccc3nc(NC(=O)Nc4cc(C(F)(F)F)cc(C(F)(F)F)c4)ccc23)ccn1 | 32% |
| CC(C)(CCCN=C(N)Nc1ccc(Cl)cc1)c1ccc(F)cc1 | 16.1% |
| Cc1ccc(-c2nc3c(N=Nc4ccc(S(N)(=O)=O)cc4)c(N)nn3c(N)c2C#N)cc1 | 5.87% (active) |
| N#C/C(=C\c1ccc[nH]1)c1cc2ccccc2[nH]1 | -3.15% (active) |
| CN(C)c1ccc2oc(=O)c3ccccc3c2c1 | 78.3% |
| O=C(/C(=C\c1ccc([N+](=O)[O-])cc1)S(=O)Cc1ccc(F)cc1)c1ccc(F)cc1 (stereo unspecified) | 16.3% |
| O=C1/C=C/[C@@H](O)[C@@H]2C[C@@H](O)C[C@H]2/C=C/CCC[C@@H](C(F)(F)F)O1 | -40.7% (active) |
| COc1cc2c(cc1OC)-c1cc(OC)c(OC)cc1C(CN(C)C)C2 (stereo unspecified) | 66.4% [100 µM] |
| CCSc1nc2ccccc2o1 | 111% |
| COC(=O)Nc1nc2ccc(S(=O)c3ccccc3)cc2[nH]1 (stereo unspecified) | 33.8% |
| COc1ccc(-c2c(C(N)=O)c(N)n(Cc3nc4ccccc4[nH]3)c(=O)c2C#N)c(OC)c1 | 99.2% |
| C=CCNc1ccccc1 | 108% |
| CCCCCCCCCCCC(=O)OC(C)C(=O)Nc1ccccc1 (stereo unspecified) | 111% |
| Cc1ccc(C(=Nc2ccccc2)N=P(c2ccccc2)(c2ccccc2)c2ccccc2)cc1 | -83% (active) |
